# PubChem BioAssay
# Inconclusive results are not listed. The source made the active and inactive calls. Cut-off read from the data, not from the text of the source, unless noted: active = inhibition above about 30%; inactive = the rest.
# Key:
# [1] = Her2 expression decrease, cell viability multiplex – SKBR3 breast tumor cells, AlphaScreen, ATP viability, primary screen (AID 461;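 active = Her2 level under about 52% in both replicate screens, with viability over 70% of control, limit read from the data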;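 for Her2 level: lower value means less Her2 protein in the cells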;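 for viability: percent of carrier control wells set as 100% viability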); settings: SKBR3 Her2 protein level, 18-24 h, measured here: SKBR3 viability, ATP luminescence, at 10 µM
# [2] = target: Receptor tyrosine-protein kinase erbB-2 (Homo sapiens) (UniProt P04626); assay: as above; settings: 18-24 h, at 10 µM, stronger effect = lower value
# Receptor tyrosine-protein kinase erbB-2 (Homo sapiens), sequence (P04626 whole entry, looked up): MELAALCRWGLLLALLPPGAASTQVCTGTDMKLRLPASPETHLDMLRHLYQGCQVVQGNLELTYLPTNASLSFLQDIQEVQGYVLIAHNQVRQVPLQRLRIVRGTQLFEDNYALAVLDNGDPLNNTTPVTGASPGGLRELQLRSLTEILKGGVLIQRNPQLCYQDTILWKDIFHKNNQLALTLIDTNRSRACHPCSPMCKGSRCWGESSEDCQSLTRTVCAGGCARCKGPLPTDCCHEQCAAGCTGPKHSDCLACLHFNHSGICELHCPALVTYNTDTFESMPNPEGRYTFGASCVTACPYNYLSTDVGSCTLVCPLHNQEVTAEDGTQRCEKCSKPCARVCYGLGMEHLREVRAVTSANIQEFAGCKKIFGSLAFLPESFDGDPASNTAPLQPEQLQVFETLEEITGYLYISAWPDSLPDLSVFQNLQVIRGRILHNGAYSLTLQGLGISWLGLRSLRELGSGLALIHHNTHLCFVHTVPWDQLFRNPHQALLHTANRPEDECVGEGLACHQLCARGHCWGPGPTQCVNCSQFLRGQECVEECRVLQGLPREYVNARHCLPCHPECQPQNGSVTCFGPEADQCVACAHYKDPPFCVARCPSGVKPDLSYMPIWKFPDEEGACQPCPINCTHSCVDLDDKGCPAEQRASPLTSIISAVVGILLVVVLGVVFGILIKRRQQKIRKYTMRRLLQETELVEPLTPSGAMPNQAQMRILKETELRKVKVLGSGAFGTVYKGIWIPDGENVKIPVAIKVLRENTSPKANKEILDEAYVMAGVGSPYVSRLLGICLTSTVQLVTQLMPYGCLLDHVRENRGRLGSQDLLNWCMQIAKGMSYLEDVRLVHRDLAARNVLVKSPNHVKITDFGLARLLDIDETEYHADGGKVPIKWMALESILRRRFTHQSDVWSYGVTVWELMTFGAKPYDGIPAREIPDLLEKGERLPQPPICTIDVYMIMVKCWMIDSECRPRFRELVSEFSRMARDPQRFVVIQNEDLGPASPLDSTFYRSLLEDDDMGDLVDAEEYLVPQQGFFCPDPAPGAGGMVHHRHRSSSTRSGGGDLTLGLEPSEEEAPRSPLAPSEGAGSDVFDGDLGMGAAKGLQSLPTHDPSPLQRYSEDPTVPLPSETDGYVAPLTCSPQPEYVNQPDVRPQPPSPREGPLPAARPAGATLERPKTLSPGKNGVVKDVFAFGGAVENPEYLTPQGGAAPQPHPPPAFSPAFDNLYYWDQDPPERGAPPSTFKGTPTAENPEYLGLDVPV
# [3] = reduced viability of SK-BR-3 breast cancer cells – cell-based, 24 h, human, pilot screen (AID 572;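 active = viability at or below 10% of carrier control in both of two separate runs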;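 note: compound exposure lasted between 18 and 24 h rather than exactly 24 h; 100% = carrier-treated control wells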); settings: SK-BR-3 viability, CellTiter-Glo luminescence, at 10 µM, stronger effect = lower value
# [4] = HUVEC growth inhibition – cell-based, human, primary screen (AID 575;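 active = viability at or below 30% in both replicate assays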;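 note: 100% = median of untreated cell wells with 0.1% DMSO on each plate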); settings: HUVEC proliferation, CellTiter-Glo luminescence, 72 h; at 10 µM; stronger effect = lower value
# [5] = H69AR cell proliferation blockers – human, duplicate replicates, primary screen (AID 580;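 active = viability at or under a set limit in both replicates, limit being median viability minus 3 SD, cut at about 48% in these data, passing the limit was not always enough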;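 note: 100% = mean luminescence of untreated wells and 0% = no signal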); settings: H69AR lung tumor cells viability, ATP luminescence, 72 h; at 10 µM; stronger effect = lower value
# [6] = MRP1 drug-resistance reversers in H69AR cells – cell-based, doxorubicin co-treatment, pilot screen (AID 601;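 active = viability loss from added drug above about 55%, and viability with drug at most 40%, in both replicates, limit read from the data, passing the limit was not always enough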); settings: CellTiter-Glo, 72 h, at 10 µM; for differential viability (reversal): stronger effect = higher value
# [7] = yeast transport mutant growth inhibition pilot in 384-well plates, post-Golgi transport modulator project (AID 636; in the data active = inhibition above about 31%); settings: absorbance 615 nm, about 18 h, stronger effect = higher value
# [8] = growth suppression of yeast trafficking mutant, preliminary HTS, modulators of trafficking downstream of Golgi apparatus project, 1536-format plate, OD 615 nm (AID 637); settings: yeast transport mutant growth, absorbance 615 nm, 18 h; stronger effect = higher value
# [9] = S. cerevisiae growth inhibition in permissive medium (OD615), pilot counter-assay for S. cerevisiae lifespan shortening project, permissive growth control (AID 705;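 active = growth inhibition above 25% in both replicates, a cutoff set 3 SD above the mean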); settings: OD615, 24 h, at 10 µM, stronger effect = higher value
# [10] = S. cerevisiae growth inhibition in restrictive medium, OD615, pilot screen, restrictive growth control, yeast lifespan reduction project (AID 706;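 active = growth inhibition above a set limit, 3 SD over mean compound inhibition, in both replicates, cut at about 43% in these data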;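 note: modified DeaD lifespan yeast strain shifted to restrictive glucose medium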); settings: OD615, 48 h, at 10 µM, stronger effect = higher value
# [11] = doxorubicin toxicity protection in MRP-1 cells – H69AR cells, CellTiter-Glo, duplicate, MRP-1 activator project, pilot screen (AID 807;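 active = viability increase at or above a cutoff of the median across tested compounds plus 3 SD, cut at about 8.5% in these data, passing the limit was not always enough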;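 note: compound pretreatment 18-22 h then 72 h combined with doxorubicin; 0% = doxorubicin alone and 100% = vehicle without doxorubicin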); settings: H69AR viability with doxorubicin, CellTiter-Glo luminescence; at 10 µM; stronger effect = higher value
# [12] = viability of HCT116 without oncogenic beta-catenin – human colon tumor cells, pilot screen (AID 823;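 active = cell viability at or below a set limit in both duplicate runs, the limit being the all-compound median minus 4 SD, cut at about 23% in these data, passing the limit was not always enough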;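 note: 0% = wells killed by 20 µM Hyamine and 100% = untreated DMSO cell wells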); settings: HCT116 beta-catenin knockout viability, CellTiter-Glo, 60 h; at 10 µM; stronger effect = lower value
# [13] = viability of PTEN-null HCT116 cells – cell-based, HCT116 clonal line, CellTiter-Glo, pilot screen (AID 824;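 active = viability at or below 27.92% in each of two runs, the all-compound median minus 4 SD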;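 note: 0% = 20 µM Hyamine control and 100% = vehicle cell control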); settings: HCT116 PTEN-deleted viability, 60 h, at 10 µM, stronger effect = lower value
# [14] = RAM pathway blockade in budding yeast – dse1pr::URA3 reporter, 5-FOA selection, pilot screen (AID 869;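 active = inhibition over a set limit, the all-compound mean plus 3 SD, in both replicate runs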;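 note: 0% = DMSO wells with no growth and 100% = 10 µM 1-NA-PP1 with full growth; RAM network block rescues cells from 5-FOA so hits raise OD615 growth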); settings: S. cerevisiae dse1pr::URA3 5-FOA growth, OD615, 2 d; at 10 µM; stronger effect = higher value; strain carries analog-sensitive mutant Cbk1 kinase
# [15] = RAM signaling pathway blockade in yeast – S. cerevisiae, Pdr1DBD-CYC8 efflux-inhibited sensitized strain, primary screen (AID 1298;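 active = RAM network inhibition above 8.4% in each of two replicates, 3 SD over the compound average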;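 note: 0% = DMSO untreated cells without growth and 100% = 10 µM 1-NA-PP1 full growth; higher means more yeast growth rescued from 5-FOA killing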); settings: S. cerevisiae cbk1-as DSE1-URA3 strain, 5-FOA growth OD615, 2 d; at 50 µM; stronger effect = higher value
# [16] = H69AR cells + 2 uM doxorubicin, measured here: viability with 2 uM doxorubicin, stronger effect = lower value
# [17] = H69AR cells, compound alone cytotoxicity
Structure (SMILES),viability [1] [%],Her2 level [2],viability [3],viability [4],viability [5],differential viability (reversal) ([6]; H69AR cells + 2 uM doxorubicin),"viability [6, 16] [%]","viability [6, 17] [%]",inhibition [7],inhibition [8],growth inhibition [9],growth inhibition [10],viability increase [11],viability [12],viability [13],inhibition [14],RAM network inhibition [15]
CCOc1cc(C2C3=C(CCCC3=O)N(C)C3=C2C(=O)CCC3)cc(Cl)c1O,106,74.5% (inactive),106% (inactive),105% (inactive),104% (inactive),12.8% (inactive),91.5,104,-6.35% (inactive),0.49% (inactive),-11.5% (inactive),-16.7% (inactive),2.27% (inactive),96.1% (inactive),95.8% (inactive),1.12% (inactive),4.21% (inactive)
Cc1cc2ccccc2n1CCNC(=O)C1CC1,89.5,81% (inactive),89.5% (inactive),89.8% (inactive),88.1% (inactive),-5.55% (inactive),93.6,88.1,-4.8% (inactive),4.67% (inactive),-2.51% (inactive),1.02% (inactive),-0.53% (inactive),98.3% (inactive),101% (inactive),0.66% (inactive),2.78% (inactive)
CN1CCN(c2nc3c(c(=O)[nH]c(=O)n3C)n2CCSc2nc3ccccc3s2)CC1,87,90.5% (inactive),87% (inactive),98% (inactive),75.2% (inactive),-10.6% (inactive),85.8,75.2,-0.51% (inactive),1% (inactive),-6.02% (inactive),-0.85% (inactive),-2.32% (inactive),98.3% (inactive),91.9% (inactive),2.66% (inactive),-1.87% (inactive)
CC(C(=O)N1CC2(C)CC1CC(C)(C)C2)N1C(=O)c2ccccc2C1=O (stereo not drawn),84,101% (inactive),84% (inactive),101% (inactive),98.1% (inactive),16.8% (inactive),81.3,98.1,-7.07% (inactive),0.32% (inactive),-13.3% (inactive),-0.265% (inactive),-3.98% (inactive),82.1% (inactive),83.5% (inactive),0.545% (inactive),4.35% (inactive)
COc1ccc(C(NC(=O)c2ccco2)c2ccc(OC)c(OC)c2)cc1 (stereo not drawn),93,84% (inactive),93% (inactive),89.2% (inactive),96.2% (inactive),15.1% (inactive),81.1,96.2,-8.11% (inactive),-3.17% (inactive),-14.2% (inactive),-19.3% (inactive),-4.05% (inactive),98.2% (inactive),96.4% (inactive),1.3% (inactive),2.41% (inactive)
O=C(NCCN1C(=O)C2C3C=CC(C3)C2C1=O)N1CCCCC1 (stereo not drawn),122,112% (inactive),122% (inactive),100% (inactive),103% (inactive),6.97% (inactive),96.5,103,4.93% (inactive),-4.83% (inactive),-11.7% (inactive),0.245% (inactive),-0.67% (inactive),102% (inactive),95.1% (inactive),2.13% (inactive),3.08% (inactive)
CCn1cc(C(=O)NCCCOC)c(=O)c2cc(S(=O)(=O)N(C)C)ccc21,92,106% (inactive),92% (inactive),89.3% (inactive),87.6% (inactive),-23.8% (inactive),111,87.6,-1.73% (inactive),-5.33% (inactive),-8.04% (inactive),-9.63% (inactive),-2.52% (inactive),97.6% (inactive),94.2% (inactive),0.395% (inactive),0.52% (inactive)
CCCCn1c(CN2CCN(c3ccc(F)cc3)CC2)nc2c1c(=O)n(C)c(=O)n2C,98,93% (inactive),98% (inactive),66.9% (inactive),95.5% (inactive),-3.86% (inactive),99.3,95.5,-3.33% (inactive),-5.74% (inactive),-8.42% (inactive),-1.05% (inactive),-0.4% (inactive),80.3% (inactive),85.8% (inactive),1.07% (inactive),3.49% (inactive)
CCOC(=O)C(CC)Sc1ncnc2nc[nH]c12 (stereo not drawn),104,106% (inactive),104% (inactive),103% (inactive),101% (inactive),13% (inactive),88.2,101,0.13% (inactive),-7.27% (inactive),-11% (inactive),-11.7% (inactive),-1.92% (inactive),97.5% (inactive),91.9% (inactive),1.79% (inactive),2.41% (inactive)
